An excerpt weighted towards active compounds, which were near 11% of everything screened.
JMJD2A Tudor = JMJD2A Tudor domain (human) inhibition | Potency, µM (highest dose often 114 µM), without a hit: at the highest dose activity change, negative = inhibition, actives largely listed as inhibitors | AlphaScreen JMJD2A-Tudor / H3K4me3 peptide binding | actives 4.4% (n = 390,000) | O75164; note: % is set by controls: 0 for no effect and ±100 for the full control effect; nearly all actives have a fitted effect of over 50% in size
Target sequence (O75164 whole entry, looked up, the tested form may be a part): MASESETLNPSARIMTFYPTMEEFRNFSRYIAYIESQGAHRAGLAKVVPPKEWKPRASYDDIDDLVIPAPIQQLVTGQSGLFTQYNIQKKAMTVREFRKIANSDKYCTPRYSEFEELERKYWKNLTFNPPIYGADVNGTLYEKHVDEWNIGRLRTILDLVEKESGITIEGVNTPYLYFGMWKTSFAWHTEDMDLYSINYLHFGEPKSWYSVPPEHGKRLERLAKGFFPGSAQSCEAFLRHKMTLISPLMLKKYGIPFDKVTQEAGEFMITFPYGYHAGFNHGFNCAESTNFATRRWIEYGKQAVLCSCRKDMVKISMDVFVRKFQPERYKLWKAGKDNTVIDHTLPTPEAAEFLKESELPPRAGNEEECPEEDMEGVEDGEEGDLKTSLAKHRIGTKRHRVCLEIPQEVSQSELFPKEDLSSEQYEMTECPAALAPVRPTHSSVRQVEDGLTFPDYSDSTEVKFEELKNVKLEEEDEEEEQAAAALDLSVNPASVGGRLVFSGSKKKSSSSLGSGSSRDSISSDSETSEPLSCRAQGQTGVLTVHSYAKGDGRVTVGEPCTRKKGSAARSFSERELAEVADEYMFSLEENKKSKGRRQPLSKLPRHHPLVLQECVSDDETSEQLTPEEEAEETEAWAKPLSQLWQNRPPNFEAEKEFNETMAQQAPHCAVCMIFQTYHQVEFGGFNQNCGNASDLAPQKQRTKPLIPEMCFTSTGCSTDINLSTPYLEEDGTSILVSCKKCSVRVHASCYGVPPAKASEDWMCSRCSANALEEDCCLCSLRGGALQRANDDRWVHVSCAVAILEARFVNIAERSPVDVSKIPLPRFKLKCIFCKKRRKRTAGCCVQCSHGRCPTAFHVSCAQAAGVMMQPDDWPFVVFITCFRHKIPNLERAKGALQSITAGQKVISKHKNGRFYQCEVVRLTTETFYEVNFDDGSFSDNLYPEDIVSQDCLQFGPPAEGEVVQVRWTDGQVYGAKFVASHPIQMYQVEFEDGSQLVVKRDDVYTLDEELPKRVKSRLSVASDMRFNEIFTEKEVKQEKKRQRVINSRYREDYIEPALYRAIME
BAZ2B block = blocks human BAZ2B; AlphaScreen BAZ2B-H3K14Ac peptide displacement; AID 504333; Q9UIF8; actives 4.4% (n = 360,000); Potency, µM (top dose mostly 114 µM), for the others: at the top dose activity change, negative = inhibition, usual class: inhibitors; note: % is set by controls: 0 for no effect and ±100 for the full control effect; nearly all actives have a fitted effect of over 60% in size
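AlphaScreen displacement of biotin-H3(5-23)K14Ac peptide (50 nM final) from BAZ2B (50 nM final) in PBS pH 7.4, 0.01% Tween-20; complex preformed 30 min RT, then compounds (top 110 uM) 30 min RT, beads 20 min dark.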
G9a block = blocks human histone lysine methyltransferase G9a; Q96KQ7; AID 504332; actives 8.8% (n = 350,000); Potency, µM (series often up to 102 µM), inactives show at the highest dose activity, negative = inhibition, usual class: inhibitors; G9a H3K9 monomethylation, AlphaScreen, 2 h; note: % is set by controls: 0 for no effect and ±100 for the full control effect; nearly all actives have a fitted effect of over 75% in size
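AlphaScreen read-out: biotin-H3K9 peptide (500 nM) methylation by 20 nM enzyme with 20 uM SAM, 2 h at room temperature after 15 min compound preincubation; anti-monomethyl H3K9 antibody plus donor/acceptor beads, 10 min dark.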
HP1b binding inh = blocks HP1-beta chromodomain binding to methylated histone tails | AlphaScreen HP1-beta / biotin-H3K9me3 peptide binding | Potency, µM (highest dose often 114 µM), inactives show at the highest dose activity change, negative = inhibition, actives largely listed as inhibitors | actives 0.56% (n = 390,000); note: nearly all actives have a fitted effect of over 70% in size
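Compound inhibition of the preformed complex between 50 nM HP1-beta and 50 nM biotinylated H3K9me3 peptide was read by AlphaScreen. Buffer was PBS pH 7.4 with 0.01% Tween-20. Incubations ran 30 min at room temperature, with 10 ug/mL donor/acceptor beads.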
L3MBTL1 block = L3MBTL1 (human) inhibition; Q9Y468; AlphaScreen L3MBTL1–H3K9me1 peptide binding; Potency, µM (series often up to 57.1 µM), inactives show at the top dose activity, negative = inhibition, actives largely listed as inhibitors; actives 0.66% (n = 230,000); note: % is set by controls: 0 for no effect and ±100 for the full control effect; nearly all actives have a fitted effect of over 60% in size
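L3MBTL1 50 nM + b-AHA-H3(1-15)K9me1 75 nM, 30 min RT; compound added, 30 min RT; streptavidin donor/Ni-chelate acceptor beads 10 ug/mL each final, 30 min RT dark; AlphaScreen read.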
* marks the source's active call; other numbers are inactive results; ? = inconclusive; . = no result shown; [ ] = dose if it differs, or a comment. Calls come from the whole dose curve; as a rule, active = well fitted inhibition curve with a large enough effect; inconclusive = small, poorly fitted or top-dose-only effect; inactive = no such curve, though single readings can be large or run the other way. Potency is the fitted concentration of half-maximal effect.

SMILES	JMJD2A Tudor	BAZ2B block	G9a block	HP1b binding inh	L3MBTL1 block
O=C(N/N=C/c1ccc2ncccc2c1)c1cccc([N+](=O)[O-])c1	?	-39%	79µM*	205%	.
Cn1nccc1/C=C(/C#N)S(=O)(=O)c1ccccc1	40µM*	3%	0%[59 µM]	-10%	7%
Cc1onc(-c2ccccc2Cl)c1C(=O)NNC(=O)c1cccc(F)c1	6%	-1%	-2%	35%	.
COc1ccccc1CNC(=O)c1cc(Sc2cccc(Cl)c2)nc2ccccc12	-10%	52%	-2%[59 µM]	100%	.
CCCN1C(C(=O)c2ccccc2)=C(OC(=O)COc2ccccc2)c2ccccc2S1(=O)=O	?	-26%	8.9µM*	-13%	.
Cc1nc(S(=O)(=O)c2ccc(Cl)cc2)c(NCc2ccccc2)o1	1%	-6%	45µM*	45%	.
Nc1cc(S(=O)(=O)N2CCN(S(=O)(=O)c3ccc4c(c3)OCCO4)CC2)ccn1	-35%	.	.	.	.
NC(=O)c1ccc(NC(=O)CCc2nc3ccccc3s2)cc1	-29%	?	35µM*	23%	-10%
CC(=O)c1cc(-c2ccccc2)n(CCC(=O)NCc2cccs2)c1C	-15%	50µM*	13%[12.7 µM]	3%	2%[11.4 µM]
CC(NCc1ccccc1O)c1ccccc1 (configuration not stated)	13%	0%	20%	40%	10%
Cc1nc(SCC(=O)Nc2nc3ccccc3s2)c(C#N)c(C)c1C	3%	-1%	10µM*	42%	10%
CN1CCN(S(=O)(=O)c2ccc(NC(=S)NC(=O)c3ccccc3)cc2)CC1	-28%	?	?	-16%	.
COc1ccc(C(=O)NCc2nnc(SCC(=O)Nc3ccc(F)cc3)n2-c2ccccc2)cc1	-18%	-5%	-28%[59 µM]	38%	.
CC1Cc2ccccc2N1C(=S)Nc1cccc(S(=O)(=O)N(C)C)c1 (configuration not stated)	-35%	-21%	40µM*	14%	7%
COc1ccccc1CNc1nc2c(S(=O)(=O)c3ccccc3)nnn2c2ccc(Cl)cc12	0%	6%	5%[59 µM]	25%	.
COc1ccc(N2CC(C(=O)Nc3ccccc3N3CCCC3)CC2=O)c(OC)c1 (configuration not stated)	-20%	3%	50µM*	15%	-14%
CNc1ccc(C=C2C=Cc3ccccc32)cc1	28µM*	.	.	40µM*	.
Cc1ccc(C(=O)NC(=S)/C=C2\N(C)c3ccccc3C2(C)C)cc1	22µM*	13µM*	14µM*	13µM*	?
CCOc1ccccc1NS(=O)(=O)c1ccc2c(c1)CC(C)N2C(=O)C1CC1 (configuration not stated)	-1%	-14%	3%[59 µM]	38%	.
O=C(CCN1C(=O)C2C3CCC(C3)C2C1=O)OCC(=O)c1ccc(Cl)cc1 (configuration not stated)	-7%	-2%	-8%[0.501 µM]	23%	.
C/C=C\C(=O)Nc1cccc(C2=NOC3(C2)C[C@@H](C(N)=O)N(C(=O)C2(C)CC2)C3)c1 (some centres not stated)	-5%	3%	-1%[12.7 µM]	30%	.
CSc1nc2ccc(NC(=O)c3ccccn3)cc2s1	28µM*	2%	?	17%	.
O=C(O)c1cc(-c2ccc(-c3c(-c4ccc5c(c4)OCO5)noc3-c3ccsc3)cc2)nc2ccccc12	89µM*	?	56µM*	-2%	-17%
NC(=O)C1CCN(C(=S)c2ccc(-c3ccc(Br)cc3)o2)CC1	-11%	-15%	35µM*	-6%	.
CN(C(=O)CSc1cccc[n+]1[O-])c1ccccc1	2%	.	.	36%	8%
CN(C)S(=O)(=O)c1cccc(NC(=S)NC23CC4CC(CC(C4)C2)C3)c1	-22%	-16%	5%	3%	.
COc1ccccc1N(CC(=O)NC1CCCC1)C(=O)CNC(=O)c1cccs1	-9%	3%	10%	20%	.

High-throughput results (PubChem BioAssay)
